Laboratory results published in PubChem BioAssay AID588850 (Sanford-Burnham Center for Chemical Genomics, 2011).
Out of some 360,000 compounds screened, about 3,100 (0.86%) were called active. Only a selection was taken, and actives are over-represented in it overall. Unmarked numbers belong to inactive results.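 Rule for the calls: active = at least 50% inhibition at 5 µM, scaled per plate between neutral and stimulator controls; inactive = the rest.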

Experiment: NF-kB reporter blockers in CF airway cells – cell-based, GFP fluorescence, uHTS, primary screen (AID 588850);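 note: PAF is a Pseudomonas aeruginosa culture filtrate used as stimulus; plate controls were PAF-stimulated DMSO wells for no effect and unstimulated DMSO wells for full effect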
Settings: KKLEB NF-kB-GFP reporter, PAF-induced, GFP fluorescence overnight; at 5 µM; stronger effect = higher value

Row | Compound | inhibition
1 | COC1(C2=NCCN2)COc2ccccc2O1 (configuration not stated) | 9.5%
2 | CN1CCN(c2ccc(NC(=O)c3cc(Cl)c4c(c3)OCCO4)cc2)CC1 | -18.8%
3 | O=C(O)CSc1nccc2ccccc12 | -3.7%
4 | CC(=O)O[C@]1(C(C)=O)CC[C@H]2[C@@H]3C=C(C)C4=CC(=O)CC[C@]4(C)[C@H]3CC[C@@]21C | 39.9%
5 | Cc1ccc(NC(=O)c2ccc(CSc3ncnc4nc[nH]c34)cc2)c(C)c1 | -2.8%
6 | COc1cc(OC)cc(C(=O)N[C@H](C(=O)Nc2nc3ccccc3[nH]2)C(C)C)c1 | 64.3% (active)
7 | N#CC1(C#N)C(C(=O)C23CC4CC(CC(C4)C2)C3)C12CCOCC2 (configuration not stated) | 12.2%
8 | O=C(O)Cc1ccc(NCc2ccccc2Cl)cc1 | -14.4%
9 | Oc1cccc2ccc(/C=C/c3ccc(Br)s3)nc12 | 82.5% (active)
10 | COc1ccc(C(C#N)=C2C=CC(=NO)c3ccccc32)cc1 | 84.7% (active)
11 | COC(=O)C1CCN(C(=O)COC(=O)c2cc(S(=O)(=O)N3CCOCC3)ccc2C)CC1 | 5.9%
12 | CC(C(=O)Nc1ccccc1-c1ccccc1)N1CCOCC1 (configuration not stated) | 14.5%
13 | FC(F)Oc1ccc(NC(=S)NCc2ccco2)cc1Cl | -1.9%
14 | COc1ccc(/C=C(\C#N)C(=O)NCCCn2ccnc2)cc1 | 10.2%
15 | CCCCCn1c(=O)c(C(=O)OCC)c(Cl)c2ccccc21 | 9.9%
16 | Cc1cc(C)c(S(=O)(=O)c2cc(F)ccc2C)c(=O)[nH]1 | -12.1%
17 | O=C(CCl)Nc1cccc(CP(=O)(c2ccccc2)c2ccccc2)c1 | 58% (active)
18 | CCN(CC)CCCNC(=O)c1cn(C)c2ccc(S(=O)(=O)N(C)C3CCCCC3)cc2c1=O | 9.2%
19 | CC(C)=CCN1CCN(CCCc2ccccc2)CC1CCO (configuration not stated) | 1.3%
20 | COc1cccc2c1C(=O)c1c(O)c3c(c(O)c1C2=O)CC(O)(C(C)=NNC(=O)c1ccc(Cl)c(Cl)c1)CC3OC1CC(N)C(O)C(C)O1 (configuration not stated) | 81.2% (active)
21 | Cc1ccc(CS(=O)(=O)c2ncc(Cl)c(C(=O)Nc3nnc(C)s3)n2)cc1 | 92.5% (active)
22 | C[C@H]1CC[C@]2(O[C@@H](CCO)C[C@@H](O)[C@@H]2O)O1 | -22.2%

Row | Compound | inhibition
23 | O=C(Nc1ccc2c(c1)OCO2)C1CC(c2c(F)cccc2Cl)=NO1 (configuration not stated) | 13.8%
24 | Cc1ccc(S(=O)(=O)CCC(=O)Nc2nnc(CC(C)C)s2)cc1 | 8.1%
25 | Cc1ccc(COc2ccc(/C=N/NC(=O)CN3CCCCC3)cc2)cc1 | -24.1%
26 | O=[N+]([O-])c1cc(S(=O)(=O)Nc2cccc(Cl)c2)ccc1N=Nc1c(O)[nH]c2ccccc12 | 80% (active)
27 | S=C(Nc1cccnc1)Nc1ccccn1 | -6.9%
28 | COC(=O)c1cc(C(=O)N(Cc2ccccc2)c2ccccn2)cc([N+](=O)[O-])c1 | 5%
29 | Cc1ccc(C(=O)CCC(=O)N(C)CC(=O)Nc2c(Cl)cccc2Cl)cc1 | -7.8%
30 | C=CCN1C=C(C(=O)c2ccccc2)C(=O)CC1 | 3.5%
31 | O=C(NCc1ccncc1)c1ccc(NS(=O)(=O)c2cccc([N+](=O)[O-])c2)cc1 | 8.5%
32 | CC1CCc2c(c3ccccc3[nH]c2=O)O1 (configuration not stated) | 0.4%
33 | Cc1cc(=O)oc2c3c(cc(OCC(=O)NCC(O)c4ccccc4)c12)OC(C)(C)CC3 (configuration not stated) | -24.9%
34 | CC[C@H]1CN2CCc3cc(OC)c(OC)cc3[C@@H]2C[C@@H]1C[C@H]1NCCc2cc(OC)c(OC)cc21 | 82.5% (active)
35 | O=C(CNS(=O)(=O)c1cccc(C(F)(F)F)c1)Nc1ccccc1F | -4.7%
36 | O=S(=O)(c1ccc(-c2ccno2)s1)N1CCCCC1 | 7.2%
37 | CCOCCCNC(=O)c1ccc(CS(=O)(=O)c2cccc(C(F)(F)F)c2)o1 | -2.1%
38 | CC(C)C(C)(C#N)NC(=O)CSc1nc2scc(-c3ccccc3)c2c(=O)[nH]1 (configuration not stated) | 9%
39 | COCCCN(C(=S)Nc1c(C)cc(C)cc1C)C(C)c1ccncc1 (configuration not stated) | -10.4%
40 | c1ccc(CNc2ncnc3[nH]ncc23)cc1 | 0.6%
41 | O=C1C=CC(=O)N1c1ccc(N2CCCCC2)cc1 | 67% (active)
42 | CN(CC(=O)NCC(c1ccccc1)N1CCCC1)S(=O)(=O)c1ccc(Cl)cc1 (configuration not stated) | -5.7%
43 | COc1ccc(NC(=O)CSCc2ccc([N+](=O)[O-])cc2)cc1OC | 2.8%
44 | COc1ccc(-c2cc(C(=O)n3cnc4ccccc43)c3ccccc3n2)cc1 | 5.5%

Row | Compound | inhibition
45 | CC1(C)O[C@@H]2CC3C4C[C@H](F)C5=CC(=O)C=CC5(C)C4C(O)CC3(C)[C@]2(C(=O)CO)O1 (some centres not stated) | 71.8% (active)
46 | CCOc1ccc(CCN2C(=S)N([C@@H](CC(C)C)CN3CCC[C@@H]3CN3C(=S)NC[C@@H]3Cc3ccc(O)cc3)C[C@@H]2CC(C)C)cc1 | 13.3%
47 | COc1ccc(CCNc2ncnc3nc[nH]c23)cc1OC | 14.3%
48 | Cc1nnc(NC(=O)Cn2c(=O)sc3ccccc32)s1 | -6.1%
49 | COc1ccc(NC(=S)N2N=CCC2c2ccccc2)cc1 (configuration not stated) | 5.1%
50 | Cc1nc(C(F)(F)F)ccc1C(=O)N1CCC1(C)C(=O)NS(=O)(=O)c1ccc(F)cc1F (configuration not stated) | 0.2%
51 | Cc1ccc(/C=N/NC(=O)CSc2nc3ccccc3o2)cc1 | -2.1%
52 | Cc1cccc(C)c1NC(=O)CCS(=O)(=O)c1cccc2nsnc12 | -15.6%
53 | CC(=O)NS(=O)(=O)c1ccccc1 | 10.6%
54 | Cc1cc(OCC(=O)N2CCN(c3ncccn3)CC2)ccc1Cl | 1.3%
55 | CC(=NNC(N)=O)C1CC2CCC1CC2 (configuration not stated) | 0.5%
56 | CCC(=O)N(Cc1cc2ccccc2[nH]c1=O)c1ccc(OC)cc1 | -0.6%
57 | OCCCNc1nccc(-c2cc(Nc3cccc(Cl)c3)ncn2)n1 | 84.5% (active)
58 | COc1ccccc1NS(=O)(=O)c1ccc(C(=O)N2CCN(c3ccccc3O)CC2)cc1 | 6.4%
59 | CS(=O)(=O)c1cccc(-c2ccc3nncn3c2)c1 | 5.2%
60 | CC12CCC(=O)C=C1CCC1C2C(O)CC2(C)C1CCC2(O)C(O)CO (configuration not stated) | 24.8%
61 | O=C(Nc1nc(-c2ccncc2)cs1)C1COc2ccccc2O1 (configuration not stated) | 53.8% (active)
62 | CC(=O)OCC(COC(C)=O)OC(C)=O | -7.3%
63 | CCOC(=O)c1ccc(S(=O)(=O)N(CCO)Cc2cc3cc(OC)c(OC)cc3[nH]c2=O)cc1 | -25.3%
64 | CCOC(=O)CSc1ccccn1 | -2.8%
65 | O=C(NC1(C(F)(F)F)N=C2SCCN2C1=O)c1ccco1 (configuration not stated) | 3.6%
66 | CCOc1c(Nc2cccc(Cl)c2)c(=O)c1=O | -0.1%

Row | Compound | inhibition
67 | COc1ccc(C2=NO[C@@H]3C(=O)N(Cc4ccccc4)C(=O)[C@H]23)cc1OC | 11%
68 | O=[N+]([O-])c1cc(Br)c(O)c(/C=N/Nc2nc3ccccc3s2)c1 | 63.5% (active)
69 | O=C(OCc1ccccc1)N1CCC2CC1c1cc(N3CCN(S(=O)(=O)c4cc(Cl)cc(Cl)c4)CC3)ccc12 (configuration not stated) | 10.1%
70 | O=C(Nc1ccc(Cl)cc1)c1csc([C@@H]2O[C@H](CO)[C@H](O)[C@H](O)[C@H]2O)n1 | 13%
71 | CC(NS(=O)(=O)c1ccccc1)c1n[nH]c(=S)n1-c1ccccc1 (configuration not stated) | -11.4%
72 | COc1ccccc1/C=C/C=N/n1c(-c2ccc(Cl)cc2Cl)n[nH]c1=S | 1.4%
73 | c1ccc(-n2cccc2)c(N2CCCCC2)c1 | 5.6%
74 | CCN1CCN(C(=O)N(Cc2ccc(Cl)cc2)S(=O)(=O)c2ccc(C)cc2)CC1 | 3.2%
75 | Cc1oc2c(F)c(F)c(F)c(F)c2c1S(=O)(=O)Nc1cccc(C(F)(F)F)c1 | 50.4% (active)
76 | Cc1ccc([C@H]2C[C@H](O)[C@@H](n3cc(COC(=O)c4ccccc4)nn3)CN2CC2CCCCC2)cc1 | 58.5% (active)
77 | COc1ccc(NC(=O)C2C3CCC(O3)C2C(=O)O)cc1OC (configuration not stated) | -25.3%
78 | Cn1cc([N+](=O)[O-])c(C(=O)Nc2ccc3c(c2)OCCO3)n1 | 15.1%
79 | C=CCn1c(C2CC(=O)N(c3ccc(C)cc3)C2)nc2ccccc21 (configuration not stated) | -16.5%
80 | O=C(Nc1ccc(F)c([N+](=O)[O-])c1)C1CCCO1 (configuration not stated) | 4.8%
81 | CCc1ccc(NC(=O)Nc2ccncc2)cc1 | 16.4%
82 | Cc1cc(-c2ccccc2)n2nc(C)c(-c3ccccc3)c2n1 | 5.2%
83 | COC(=O)/C=C\C(=O)Nc1cccc([N+](=O)[O-])c1 | 92.2% (active)
84 | COc1ccc(C(N)c2csc(NC(=O)Nc3cccc(C(F)(F)F)c3)n2)cc1 (configuration not stated) | 24.7%
85 | C/C(=N\NS(=O)(=O)c1ccc(Cl)cc1)c1ccc(NC(=O)c2ccco2)cc1 | -14%
86 | O=C1/C(=C\c2ccc([N+](=O)[O-])cc2)CS(=O)(=O)C/C1=C/c1ccc([N+](=O)[O-])cc1 | 98.2% (active)
87 | CCCc1nc(N)nc2c1C(=O)CC(C)(C)C2 | 16.2%
